SW480 rerep = induces DNA re-replication in SW480 colon adenocarcinoma cells; SW480 DNA re-replication, Hoechst DNA content imaging, 48 h; AID 624297; Potency, µM (series often up to 46.1 µM), actives largely listed as activators; 340,000 tested, 1.8% active; note: nearly all actives have a fitted effect of over 55% in size
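Readout is total intensity of Hoechst-stained nuclei, excited at 405 nm and collected at 500-530 nm. Compound treatment lasted 48 hr at 37 C in 5% CO2 before staining.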
KB-3-1 tox = KB-3-1 parental cell cytotoxicity. KB-3-1 viability, CellTiter-Glo ATP luminescence, 72 h. Potency, µM (titrated, usually from 46.1 µM), usual class: cytotoxic. 400,000 tested, 1.4% active. AID 1347075; note: nearly all actives have a fitted effect of over 60% in size
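Luminescent ATP read-out (CellTiter-Glo) measures survival of drug-naive KB-3-1 cells after 72 h compound exposure at 37 °C. Titration series was screened from lowest to highest concentration, with DMSO vehicle plates as background controls.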
ELG1 DNA repair = inhibitors of ELG1-dependent DNA repair in HEK293T cells; HEK293T ELG1-luciferase reporter, luminescence, 16 h; DNA damage induced by 5-fluorouridine; Potency, µM (highest dose often 46.1 µM), actives largely listed as inhibitors; 330,000 tested, 2.3% active; note: nearly all actives have a fitted effect of over 55% in size
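5-Fluorouridine DNA damage + compound/DMSO, 2,000 cells/well, 16 h, 37 °C/5% CO2. ONE-Glo, 30 min RT, luminescence. Readout = decrease in reporter signal.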
KB-V1 MDR tox = KB-V1 MDR subline cytotoxicity; KB-V1 MDR cells viability, CellTiter-Glo, 72 h; Potency, µM (titrated, usually from 46.1 µM), usual class: cytotoxic; 400,000 tested, 3.4% active; note: nearly all actives have a fitted effect of over 60% in size
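Following 72 h at 37 degrees C with compound, KB-V1 cell viability was read by CellTiter-Glo luminescence, medium being phenol-red-free DMEM plus 10% FBS; concentration-response parameters came from normalized, curve-fitted qHTS data.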
MCF10A rerep = DNA re-replication induction in MCF 10a cells. Potency, µM (series often up to 46.1 µM), actives largely listed as activators. 350,000 tested, 2.9% active. MCF 10A DNA re-replication, Hoechst nuclear intensity, 48 h. AID 624296; note: nearly all actives have a fitted effect of over 50% in size
A number is an active result; - = inactive; ? = inconclusive; . = no result given; [ ] = remark or other dose. An excerpt weighted towards active compounds, which were near 8.2% of everything screened. Calls come from the whole dose curve; as a rule, active = well fitted curve in the direction sought with a large enough effect; inconclusive = small, poorly fitted or top-dose-only effect, or another doubt; inactive = no such curve, though single readings can be large; an effect the other way counts as inactive or inconclusive.

SMILES | SW480 rerep | KB-3-1 tox | ELG1 DNA repair | KB-V1 MDR tox | MCF10A rerep
CC(C)CNC(=S)NNC(=O)c1csc2ccccc12 | - | - | - | 15µM | -
CCn1c(C(=O)N2CCC(C(=O)N3CCN(c4cccc(C)c4C)CC3)CC2)cc2sccc21 | . | - | . | - | .
O=C(C[n+]1cccc(Cl)c1)c1ccc(F)cc1 | . | - | . | - | .
O=C(/C=C/c1cccc(F)c1)N1CCN(c2ccccn2)CC1 | - | - | ? | - | -
Cc1ccc(-n2ncc3c(SCc4cccnc4)ncnc32)c(C)c1 | - | - | ? | 5.8µM | -
Clc1ccc2nc(C(Cl)(Cl)Cl)[nH]c2c1 | . | - | . | - | .
CC(C)(C)[C@H](N)C(=O)N[C@H]1CCC2C3CC=C4C[C@@H](O)CC[C@]4(C)C3CC[C@@]21C (stereo partly drawn) | 4.6µM | ? | ? | ? | 16µM
Cc1ccc2cc(C)c(SCC(=O)Nc3ccc(S(=O)(=O)N4CCCC4)cc3)nc2c1 | - | - | ? | - | -
COc1cc2c(cc1OC)C(c1cc(OC)c(O)c(OC)c1)CC(=O)N2 (stereo not drawn) | . | - | . | ? | .
COCCn1c(C)cc(C2=NNC(=Nc3ccccc3F)SC2)c1C | - | 18.4µM | ? | 11.6µM | -
CN(C)N1C(N)=C(C#N)C(c2cccc3ccccc23)C2=C1CC(c1ccccc1)CC2=O (stereo not drawn) | ? | 13µM | 16.4µM | 20.6µM | 14.6µM
COc1ccc(NC(=O)CSCC(=O)N(C)Cc2ccc3c(c2)OCCO3)cc1 | - | - | - | 15µM | -
O=C(Nc1nc2cc(Cl)ccc2s1)C1CCCN(S(=O)(=O)c2cccc3cccnc23)C1 (stereo not drawn) | - | ? | 16µM | ? | ?
Cc1ccc(S(=O)(=O)Nc2cc3c(cc2N2CCOCC2)n(C)c(=O)n3C)c(C)c1 | . | - | . | - | .
CCN(CC)c1ccc(-n2nc3cc(C)c(NC(=O)c4ccccc4F)cc3n2)cc1 | . | - | . | ? | .
CN(C)c1ccc(/C=C2\Oc3ccc(C#Cc4cccc(N)c4)cc3C2=O)cc1 | 5.2µM | ? | - | - | 4.6µM
CCN(CCCNC(=O)c1cn(CC)c2ccc(S(=O)(=O)N(C)C)cc2c1=O)c1cccc(C)c1 | - | ? | 23.1µM | 16.4µM | -
C=CCn1c(NS(=O)(=O)c2ccccc2)c(S(=O)(=O)c2ccc(C)cc2)c2nc3ccccc3nc21 | ? | ? | ? | 13µM | 15µM
CC(C)(C)n1ncc2c(=O)n(CC(=O)NCc3ccc(F)cc3)cnc21 | ? | 9.2µM | ? | 9.2µM | ?
O=C(Nc1nc(-c2cccs2)c(-c2cccs2)s1)C1CCCC1 | - | ? | - | 21µM | ?
COc1ccc(OC)c(CN2CCN(C(=O)[C@@H](NC(=O)c3cccc(C)c3)C(C)C)CC2)c1 | - | - | ? | 9.2µM | ?
C[n+]1c2n(c3ccccc31)N=C(c1cc(C(C)(C)C)c(O)c(C(C)(C)C)c1)CS2 | ? | 4.1µM | ? | - | 16µM
Cc1ccc(S(=O)(=O)N2C[C@]3(O)C[C@@H]4C(=O)N(c5ccccc5)C(=O)[C@@H]4C[C@]3(OC(=O)NCc3ccccc3)C2)cc1 | . | - | . | - | .
COc1cc(NC2=Nc3cccc4cccc2c34)cc(OC)c1OC | ? | - | - | 2.6µM | ?
CCn1cnc2c1c(=O)n(CC(=O)Nc1ccc(C(N)=O)cc1)c(=O)n2Cc1ccccc1 | ? | - | 6.5µM | - | -
SMILES | SW480 rerep | KB-3-1 tox | ELG1 DNA repair | KB-V1 MDR tox | MCF10A rerep
N#CC1=C(N)Oc2cc3ccccc3cc2C1c1cccnc1 (stereo not drawn) | 17.8µM | 5.8µM | - | ? | 7.08µM
Cc1ccc(OCC(=O)Nc2ccc3nc(SCC(N)=O)sc3c2)cc1 | . | - | . | - | .
CCOc1ccccc1NC(=O)c1c(NC(=O)COc2ccccc2)sc2c1CCCCC2 | . | 4.6µM | . | ? | .
COc1ccccc1CNCC(O)(c1ccc(Cl)cc1)c1ccc(Cl)cc1 | 14.6µM | - | - | ? | ?
Cc1cccc(CC2CC(=O)N(c3nc4ccccc4s3)C2=O)c1 (stereo not drawn) | - | - | - | ? | -
COc1ccccc1C(CNC(=O)c1cccc(S(=O)(=O)Nc2ccc(F)cc2)c1)N1CCCC1 (stereo not drawn) | - | - | . | - | ?
O=C(Nc1cccc2c1C(=O)NC2=O)c1ccccc1[N+](=O)[O-] | 21µM | - | - | - | -
CC(C)(C)n1ncc2c(=O)n(CC(=O)NCc3ccco3)cnc21 | - | ? | ? | ? | ?
COC(=O)[C@]12CCCCC=C1N(Cc1cccc3ccccc13)C(=O)[C@H](CC(=O)NCc1ccc(C)o1)C2 | . | - | . | ? | .
CCCCCCCn1c2c(c(=N)c3ccccc31)CCC2 | ? | ? | 4.1µM | ? | ?
Cc1c(C(=O)NCc2cccc([N+](=O)[O-])c2)sc(=O)n1Cc1ccccc1F | . | - | . | ? | .
Cc1ccc(S(=O)(=O)N2CCCN(C(C)c3nc4ccccc4c(=O)[nH]3)CC2)cc1 (stereo not drawn) | - | - | ? | - | -
Cc1nc(SCc2nnc(-c3ccc(Cl)cc3)o2)c2c3c(sc2n1)CCC3 | . | . | - | . | .
O=C(CN1CCC(NC(=O)c2ccco2)CC1)Nc1ccccc1[N+](=O)[O-] | . | . | - | . | .
CCOC(=O)c1[nH]c2ccc(OC)cc2c1NC(=S)N1CCN(c2ccccc2OC)CC1 | ? | 8.2µM | 7.31µM | ? | ?
CCn1cc(/C=C(\NC(=O)c2cc(OC)c(OC)c(OC)c2)C(=O)NCCCn2ccnc2)c2ccccc21 | . | - | . | - | .
Cn1nc(C(=O)OCC(=O)NCc2ccc(Cl)cc2Cl)c2ccccc2c1=O | . | - | . | - | .
O=C(Nc1ccc(N2CCOCC2)c(S(=O)(=O)Nc2ccccc2Cl)c1)c1ccccc1 | - | ? | 18µM | - | -
O=C(N(c1ccccc1)c1ccccc1)N(c1ccccc1)c1ccccc1 | ? | - | ? | ? | ?
CCCS(=O)(=O)c1c(S(=O)(=O)CCC)c2c(C)cccn2c1C(=O)N/N=C/c1cc(O)cc(O)c1 | 6.51µM | ? | - | - | ?
Cc1cccc(NC(=O)c2cc(-c3cccnc3)nc3c(C)cccc23)n1 | - | - | - | ? | 16.4µM
CC(C)c1ccc(/C=C/C(=O)N2CCOCC2)cc1 | - | - | ? | - | ?
Cc1ccc(/C(O)=C2\C(=O)C(=O)N(C)C2c2cccc([N+](=O)[O-])c2)cc1 (stereo not drawn) | - | - | - | - | -
CCS(=O)(=O)N1CCc2cc(C(=O)NCCc3ccc(OC)c(OC)c3)ccc21 | . | - | . | - | .
Cc1nc2ncccn2c1-c1csc(NCc2ccco2)n1 | - | ? | ? | 16µM | -
SMILES | SW480 rerep | KB-3-1 tox | ELG1 DNA repair | KB-V1 MDR tox | MCF10A rerep
Oc1ccc(Cl)cc1C1C=C(c2ccc3c(c2)OCO3)NC(c2ccc(C(F)(F)F)cc2)N1 (stereo not drawn) | . | ? | . | - | .
O=C(CSc1nnc(-c2ccccc2)n1Cc1ccco1)Nc1ccc2c(c1)OCCO2 | - | - | ? | - | -
CCCc1nc2ccccc2n1Cc1ccccc1OC | - | ? | ? | 14.6µM | -
O=C(CCC(=O)Nc1ccccc1)N/N=C/c1cccnc1 | - | - | - | - | -
CC(NCc1ccc2c(c1)OCO2)C(=O)N1CCc2ccccc21 (stereo not drawn) | ? | - | - | 5.2µM | -
Clc1ccc(COn2c(-c3ccccc3)nc3ccccc32)cc1 | ? | ? | - | ? | 21µM

High-throughput results deposited in PubChem BioAssay by National Center for Advancing Translational Sciences (NCATS).
